A selection: hits, their analogues and other compounds. The true share with any hit is near 19%.
TDP1 cell CPT: qHTS for Inhibitors of human tyrosyl-DNA phosphodiesterase 1 (TDP1): qHTS in cells in presence of CPT; chicken DT40 Tdp1-/-;hTDP1 cells + 20 nM CPT, ATP luminescence, 48 h; Potency, µM (highest dose often 46.2 µM), for inactives: at the top dose activity change, negative = growth inhibition, most hits filed as inhibitors; actives 12% (n = 420,000); AID 686979, 2013; also: potency is read from the fitted curve at half-maximal effect; nearly all actives have a fitted effect of over 55% in size
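Chicken DT40 Tdp1-/- cells complemented with human TDP1, 400 cells/well, exposed to compounds plus 20 nM camptothecin for at least 48 h at 37 C; viability read as ATP content by CellTiter-Glo luminescence.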
HT1080-NT tox: qHTS for induction of synthetic lethality in tumor cells producing 2HG: qHTS for the HT-1080-NT fibrosarcoma cell line; Potency, µM (highest dose often 46.1 µM), without a hit: at the highest dose activity, negative = less viability, most hits filed as cytotoxic; HT-1080-NT fibrosarcoma viability, CellTiter-Glo ATP luminescence, 48 h; AID 686970, 2013; actives 1.6% (n = 360,000);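 also: NT is the 2HG producing partner of a matched IDH1 knockdown line; potency is read from the fitted curve at half-maximal effect; 0% = DMSO-treated cells and -100% = media-only wells without cells; nearly all actives have a fitted effect of over 55% in size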
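Viability of the 2HG-overproducing fibrosarcoma line after 48 hours of compound exposure at 37 degrees C was determined by luminescence with CellTiter-Glo, and concentration-effect curves were then fitted and categorized.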
IL1B secr inh: qHTS for Inhibitors of Inflammasome Signaling: IL-1-beta AlphaLISA Primary Screen. THP-1 LPS/ATP IL-1B secretion, AlphaLISA, 16 h; active compounds read low. actives 4.7% (n = 360,000). activity change, % at 57.5 µM; in the data active = activity change below about -50%; inconclusive = mostly about -30% to -49%
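THP-1 cells pretreated 1 hr with compounds (up to 57.5 uM final), then stimulated with LPS (250 ng/mL final) plus ATP (1.25 mM final); secreted IL-1B measured by AlphaLISA after 16 hr, decreased signal indicating inhibition.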
HT1080 IDH1KD tx: qHTS for induction of synthetic lethality in tumor cells producing 2HG: qHTS for the HT-1080-IDH1KD cell line | Potency, µM (series often up to 46.1 µM), for inactives: at the highest dose activity, negative = toxicity, hits mostly cytotoxic | actives 2% (n = 360,000) | HT-1080 IDH1 knockdown viability, ATP luminescence, 48 h | AID 686971, 2013;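 also: potency is read from the fitted curve at half-maximal effect; 0% = DMSO wells and -100% = cell-free medium wells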
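Assay cells: HT-1080 with IDH1 knockdown, 750 per well, RPMI/5% FBS. Exposure: 48 h at 37 °C following 2 h pre-incubation. Read: CellTiter-Glo luminescence; fitted concentration-response, curve class assigned.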
DT40 TDP1 no CPT: qHTS for Inhibitors of human tyrosyl-DNA phosphodiesterase 1 (TDP1): qHTS in cells in absence of CPT; DT40 Tdp1-/- hTDP1 cells, no CPT, ATP luminescence, 48 h; actives 15% (n = 420,000); AID 686978, 2013; Potency, µM (top dose mostly 46.2 µM), without a hit: at the highest dose activity change, negative = growth inhibition, most hits filed as inhibitors; also: potency is read from the fitted curve at half-maximal effect; nearly all actives have a fitted effect of over 55% in size
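Compound effects on proliferation are scored in DT40 Tdp1-/-;hTDP1 cells in the absence of CPT. ATP levels (CellTiter-Glo luminescence) are recorded after a ≥48 hr, 37 °C incubation.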
Starred values were filed as active, the others as inactive; ? = inconclusive; nt = not tested or not shown. Unless noted, calls follow the shape of the dose curve; as a rule, active = well fitted curve in the direction sought with a large enough effect; inconclusive = small, poorly fitted or top-dose-only effect, or another doubt; inactive = no such curve, though single readings can be large; an effect the other way counts as inactive or inconclusive. Unless noted, % is scaled to controls: 0 for no effect and ±100 for the full control effect.

SMILES	TDP1 cell CPT	HT1080-NT tox	IL1B secr inh	HT1080 IDH1KD tx	DT40 TDP1 no CPT
Cc1cccc(C(=O)OCC(=O)c2c(N)n(CC(C)C)c(=O)n(C)c2=O)c1[N+](=O)[O-]	?	-9.0%	18.0	-5.3%	18.4µM*
COc1ccc(C(C)=O)cc1CSc1ccc(S(=O)(=O)N2CCCCC2)cn1	?	-11.2%	0.2	-0.2%	16.4µM*
COc1ccccc1/C=C/C(=O)OCC(=O)NNC(=O)c1ccccc1	-25.1%	7.4%	24.2	25.6%	18.4µM*
Cc1ccc(C)n1-n1c(C)nc2scc(-c3cccs3)c2c1=O	?	-11.1%	13.5	-6.1%	18.4µM*
COC(=O)c1ccc(Cn2c(C)c(C(=O)Nc3cccc(Oc4ccccc4)c3)sc2=O)o1	?	1.1%	?	-19.3%	?
O=c1cnn([C@@H]2O[C@H](CO)[C@@H](O)[C@H]2O)c(=O)[nH]1	11.6µM*	-18.0%	48.8	?	2.31µM*
O=C(c1ccccc1Cl)N1CCNCC1	3.8%	5.9%	6.5	11.3%	0.0%
CC1=NN(c2ccccc2)C(=O)C1N=Nc1ccc(N)cc1 (centres undefined)	14.6µM*	-17.1%	0.0	23.1µM*	10.3µM*
CCOC(=O)[C@]12CCCC=C1N(CCc1ccc(OC)c(OC)c1)C(=O)[C@H](CC(=O)N1CCCC1)C2	11.6µM*	-0.3%	-11.0	-20.2%	9.2µM*
Cc1ccc(S(=O)(=O)c2c(C)cc(C)nc2N2CCOCC2)cc1	6.3%	5.0%	-22.1	3.8%	-16.1%
NCCCC[C@H]1CNC(=S)N1CCCCC1CCCCC1	9.2µM*	-17.2%	-2.2	-14.8%	7.31µM*
O=C(COC(=O)/C=C/c1cccs1)Nc1ccc2ccccc2c1	-16.9%	0.2%	3.4	4.7%	-5.2%
Cc1ccc(S(=O)(=O)N2CCC(C(=O)NNC(=O)c3ccccc3O)CC2)cc1	?	-26.0%	32.8	?	14.6µM*
Cn1ncc2c(NCc3ccccc3)ncnc21	?	6.4%	8.1	9.5%	?
Cc1cc(C)cc(NC(=O)COC(=O)COc2ccc(N(C)S(=O)(=O)c3cccs3)cc2)c1	6.5%	-0.1%	3.1	6.3%	-1.7%
O=C(Nc1nnc(S(=O)(=O)N2CCN(c3ccc(F)cc3)CC2)s1)c1ccco1	16.4µM*	1.6%	6.8	5.6%	?
CC(=O)N(CCCN(C)C)Cc1ccccn1	15.4%	20.7%	26.0	16.7%	1.4%
CC(=O)c1ccc[n+](CC(=O)c2ccc(F)cc2)c1	-7.7%	nt	nt	nt	-1.3%
Cc1nn(C)c(=S)n1-c1ccc(Cl)cc1	-8.6%	10.6%	2.4	2.2%	-10.5%
COC(=O)C[C@@H]1C=C[C@H](NC(=O)c2cnccn2)[C@@H](CO)O1	-2.1%	14.7%	20.4	25.4%	4.7%
COCOCCn1cc(CN2CCS(=O)(=O)N(Cc3ccc(-c4ccc(OC)c(OC)c4)cc3)C(C)C2=O)nn1 (centres undefined)	16.4µM*	10.0%	-21.8	1.2%	10.3µM*
COc1ccc(NC(=O)OCCn2c([N+](=O)[O-])cnc2C)cc1	1.7%	?	0.0	24.2%	4.7%
CCCCCCN1Cc2ccccc2C1	1.3%	12.1%	-0.1	4.1%	-20.2%
Fc1cccc(Cc2c(-c3ccccc3)nc3ccc(Br)cn23)c1	?	?	8.1	-29.6%	?
Cc1ccc(-c2cc(C(=O)N/N=C/c3cccnc3)c3ccccc3n2)cc1C	8.2µM*	?	-18.5	?	8.2µM*

Screening results from PubChem.
